The first experiment addresses T1, BATF;JUNB (human;human, UniProt Q16520;P17275 1-125;148-347, |).
T1 sequence 1: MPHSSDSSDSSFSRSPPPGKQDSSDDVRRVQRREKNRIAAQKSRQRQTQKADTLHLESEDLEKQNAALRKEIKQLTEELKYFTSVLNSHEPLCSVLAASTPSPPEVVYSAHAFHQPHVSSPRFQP
T1 sequence 2: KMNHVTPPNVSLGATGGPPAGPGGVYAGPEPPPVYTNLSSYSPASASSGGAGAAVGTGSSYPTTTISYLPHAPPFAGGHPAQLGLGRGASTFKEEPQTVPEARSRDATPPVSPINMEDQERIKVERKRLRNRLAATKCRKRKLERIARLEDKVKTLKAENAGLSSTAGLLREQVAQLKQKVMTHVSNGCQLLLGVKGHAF
The experiment is described as follows: Spec-seq (EMSA and sequencing of bound and unbound bands); 100 nM BATFx-JUNB, 1 uM dsDNA library, 50 mM K acetate, 20 mM Tris-acetate, 10 mM Mg acetate, 100 ug/ml BSA, pH 7.9, 10% glycerol, 30 min on ice; native 9% PAGE at 4 C; low values mean tight binding. To be noted: protein: recombinant;recombinant; tags: N-terminal mCherry-TEV, cleaved off;C-terminal 6His; copies: 1;1; dsDNA, one strand shown. Put shortly: (§1)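 The protein, at 100 nM, was incubated with 1 μM double-stranded degenerate DNA library for 30 min on ice in NEB Cutsmart buffer with 10% glycerol, then resolved by native 9% PAGE at 4 °C. Excised bound and unbound bands were PCR-barcoded and Illumina-sequenced, and each sequence's relative binding energy in kT is −ln of its bound/unbound read-count ratio.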
In general terms: In EMSA bound probe runs differently from free probe, usually more slowly.
Turning to “GATAGTCTCATTTTCACCCCGTGAAATGAGACACTTGTTCCATTACAGTATCTGT”, the binding signal was 0.71 kT. On the same count and under the same terms, next, “GATAGTCTCATTTTCACCCCGTGAAACTGGGTCATTGTTCCATTACAGTATCTGT”: 0.364 kT. The same measure, in the same setting: next, “GATAGTCTCATTTTCACCCCGTGAAATGACTCCGTTGTTCCATTACAGTATCTGT”: 0.0406 kT. The same measure, in the same setting: to “GATAGTCTCATTTTCACCCCGTGAAATGAGACATTTGTTCCATTACAGTATCTGT” belongs 0.216 kT; to “GATAGTCTCATTTTCACCCCGTGAAATGACGGCATTGTTCCATTACAGTATCTGT”, -0.148 kT; to “GATAGTCTCATTTTCACCCCGTGAAATGACGTAATTGTTCCATTACAGTATCTGT”, -0.759 kT.

In the case of “GATAGTCTCATTTTCACCCCGTGAAATGAGTTACTTGTTCCATTACAGTATCTGT”, the binding signal was determined as 0.198 kT. Still for that read-out and setting: next, “GATAGTCTCATTTTCACCCCGTGAAATGACCCAGTTGTTCCATTACAGTATCTGT”: 0.583 kT; “GATAGTCTCATTTTCACCCCGTGAAAAGACTCATTTGTTCCATTACAGTATCTGT”: 0.016 kT; “GATAGTCTCATTTTCACCCCGTGAAATGAGTAACTTGTTCCATTACAGTATCTGT”: -0.237 kT. On the same count and under the same terms, next, “GATAGTCTCATTTTCACCCCGTGAAATGACTTACTTGTTCCATTACAGTATCTGT”: 0.0298 kT; “GATAGTCTCATTTTCACCCCGTGAAATCACGTCATTGTTCCATTACAGTATCTGT”: -0.743 kT. On the same count and under the same terms, to “GATAGTCTCATTTTCACCCCGTGAAATGAGTTAGTTGTTCCATTACAGTATCTGT” belongs 0.169 kT.

Turning to “GATAGTCTCATTTTCACCCCGTGAAATCAGTCATTTGTTCCATTACAGTATCTGT”, the binding signal was -0.312 kT. Consider “GATAGTCTCATTTTCACCCCGTGAAATGAGCCAATTGTTCCATTACAGTATCTGT”, for which the binding signal is 0.591 kT. On the same count and under the same terms, to “GATAGTCTCATTTTCACCCCGTGAAATTCAGTCATTGTTCCATTACAGTATCTGT” belongs -0.317 kT; to “GATAGTCTCATTTTCACCCCGTGAAACTGTGTCATTGTTCCATTACAGTATCTGT”, -0.318 kT; to “GATAGTCTCATTTTCACCCCGTGAAAGCGAGTCATTGTTCCATTACAGTATCTGT”, -0.514 kT.

The next experiment has as its target T2, BATF2 (bZIP);JUNB (human;human, UniProt Q8N1L9;P17275 1-142;148-347, |).
T2 sequence 1: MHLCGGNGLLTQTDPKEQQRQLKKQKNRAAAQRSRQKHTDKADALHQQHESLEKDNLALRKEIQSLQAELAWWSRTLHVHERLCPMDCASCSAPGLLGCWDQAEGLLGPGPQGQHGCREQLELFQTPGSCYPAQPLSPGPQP
T2 sequence 2: T1 sequence 2
The experiment is described as above. To be noted: protein: recombinant;recombinant; tags: N-terminal mCherry-TEV, cleaved off;C-terminal 6His; copies: 1;1; dsDNA, one strand shown. In a few lines:
as §1
For the sequence “GATAGTCTCATTTTCACCCCGTGAAATCACTCATTTGTTCCATTACAGTATCTGT”, the binding signal was 0.442 kT.

“GATAGTCTCATTTTCACCCCGTGAAATGAGTTAATTGTTCCATTACAGTATCTGT”: the binding signal is 0.697 kT. Same read-out and setting: to “GATAGTCTCATTTTCACCCCGTGAAAGAGAGTCATTGTTCCATTACAGTATCTGT” belongs 0.318 kT; to “GATAGTCTCATTTTCACCCCGTGAAATTAGTCATTTGTTCCATTACAGTATCTGT”, -0.599 kT. Same read-out and setting: to “GATAGTCTCATTTTCACCCCGTGAAAACGAGTCATTGTTCCATTACAGTATCTGT” belongs -0.0168 kT.

As for “GATAGTCTCATTTTCACCCCGTGAAATGAGTCCTTTGTTCCATTACAGTATCTGT”, the binding signal stood at 1.09 kT. On the same count and under the same terms, to “GATAGTCTCATTTTCACCCCGTGAAATGAGTCCCTTGTTCCATTACAGTATCTGT” belongs 1.38 kT; to “GATAGTCTCATTTTCACCCCGTGAAATGGGTCATTTGTTCCATTACAGTATCTGT”, 0.704 kT. On the same count and under the same terms, to “GATAGTCTCATTTTCACCCCGTGAAATGACGTGATTGTTCCATTACAGTATCTGT” belongs -0.181 kT.

As to “GATAGTCTCATTTTCACCCCGTGAAATGACCCAATTGTTCCATTACAGTATCTGT”, the binding signal was found to be 0.768 kT. On the same count and under the same terms, to “GATAGTCTCATTTTCACCCCGTGAAATGACTCGCTTGTTCCATTACAGTATCTGT” belongs 0.667 kT; to “GATAGTCTCATTTTCACCCCGTGAAATGATTCATTTGTTCCATTACAGTATCTGT”, -0.369 kT; to “GATAGTCTCATTTTCACCCCGTGAAAATGAGTCATTGTTCCATTACAGTATCTGT”, -1.01 kT. Same read-out and setting: next, “GATAGTCTCATTTTCACCCCGTGAAATGAGTAAATTGTTCCATTACAGTATCTGT”: 0.684 kT.

As for “GATAGTCTCATTTTCACCCCGTGAAATAACTCATTTGTTCCATTACAGTATCTGT”, the binding signal turned out to be 0.612 kT.

On to “GATAGTCTCATTTTCACCCCGTGAAATGAGACACTTGTTCCATTACAGTATCTGT”, for which the binding signal came out at 1.71 kT. Same read-out and setting: to “GATAGTCTCATTTTCACCCCGTGAAACTGGGTCATTGTTCCATTACAGTATCTGT” belongs 0.724 kT; to “GATAGTCTCATTTTCACCCCGTGAAATGACTCCGTTGTTCCATTACAGTATCTGT”, 0.724 kT; to “GATAGTCTCATTTTCACCCCGTGAAATGAGACATTTGTTCCATTACAGTATCTGT”, 1.21 kT. With “GATAGTCTCATTTTCACCCCGTGAAATGACGGCATTGTTCCATTACAGTATCTGT”, the binding signal came out at 0.419 kT. The same measure, in the same setting: next, “GATAGTCTCATTTTCACCCCGTGAAATGACGTAATTGTTCCATTACAGTATCTGT”: -0.891 kT. On the same count and under the same terms, to “GATAGTCTCATTTTCACCCCGTGAAATGAGTTACTTGTTCCATTACAGTATCTGT” belongs 0.967 kT.

The record behind these values is publication PMC5869772, “Quantitative profiling of BATF family proteins/JUNB/IRF hetero-trimers using Spec-seq”.
